The values that follow come from PubChem BioAssay AID2284073 (EPA ToxCast).

As a reminder, the AC50 is the concentration at which the activity in the assay is half-maximal.

Calls of active or inactive are those of the source. The calls were made as follows: active = hit-call score of the fitted dose curve at least 0.9, where 1 is the maximum; inactive = score below 0.9.

human (CYP19A1), CYP19A1 (gene 1588), sequence (P11511 whole entry, looked up): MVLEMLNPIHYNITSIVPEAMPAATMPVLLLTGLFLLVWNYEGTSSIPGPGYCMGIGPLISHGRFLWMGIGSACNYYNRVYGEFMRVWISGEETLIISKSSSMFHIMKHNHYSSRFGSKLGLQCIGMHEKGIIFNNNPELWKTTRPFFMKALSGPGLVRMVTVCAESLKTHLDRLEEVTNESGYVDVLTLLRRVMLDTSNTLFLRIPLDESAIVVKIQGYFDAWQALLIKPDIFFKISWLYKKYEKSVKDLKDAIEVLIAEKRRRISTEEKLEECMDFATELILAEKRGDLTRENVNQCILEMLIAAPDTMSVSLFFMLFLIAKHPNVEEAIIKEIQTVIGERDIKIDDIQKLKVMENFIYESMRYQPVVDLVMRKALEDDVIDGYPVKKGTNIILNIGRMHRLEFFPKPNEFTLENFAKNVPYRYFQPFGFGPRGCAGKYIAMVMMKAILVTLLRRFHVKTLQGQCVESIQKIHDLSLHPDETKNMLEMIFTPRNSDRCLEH

The assay deals with human (CYP19A1), CYP19A1 (gene 1588) (UniProt P11511). The experiment in a line: ERF_TW_ENZ_hCYP19A1: Eurofins (ERF) Enzymatic CYP450 LeadHunter Assay for human (CYP19A1). Here is the method:
ERF_TW_ENZ_hCYP19A1 is a biochemical, single-readout assay that uses extracted gene-proteins in a cell-free assay. Measurements were taken 0.75 hour after chemical dosing in a 96-well plate. See CYP19A1 Human CYP450 Enzymatic Assay, Panlabs.ERF_TW_ENZ_hCYP19A1 is an assay component calculated from the ERF_TW_ENZ_hCYP19A1 assay. It is designed to measure enzyme activity using a type of enzyme reporter as detected by fluorescence intensity with spectrophotometry technology.Data from the assay component ERF_TW_ENZ_hCYP19A1 was analyzed at the assay endpoint, ERF_TW_ENZ_hCYP19A1, in the positive analysis fitting direction relative to DMSO as the negative control and baseline of activity. Using a type of enzyme reporter, loss-of-signal activity can be used to understand changes in enzymatic activity as they relate to gene CYP19A1. To generalize the intended target to other relatable targets, this assay endpoint is annotated to the cyp intended target family, where the subfamily is steroidogenesis-related.
Human recombinant CYP450 19 plus P450 reductase, expressed in baculovirus infected insect BTI-TN-5B1-4 cells is used. Test compound and/or vehicle is preincubated with 4 nM enzyme in phosphate buffer pH 7.4 for 15 minutes at 37C. […] Determination of the amount of dibenzylfluorescein remaining is read spectrofluorimetrically. […]
Consider `COc1cc(CCC(=O)CC(=O)CCc2ccc(O)c(OC)c2)ccc1O`, for which the AC50 was 5.05 µM (active).
